The record followed here is PubChem BioAssay.

Structures are written as SMILES. Activity calls are given as the source filed them.

Assay [1] relates to PRMT1 (protein arginine N-methyltransferase 1). Description: small molecules binding arginine methyltransferase PRMT1 – biochemical, small-molecule microarray, 635 nm fluorescence, primary screen (AID 1088).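 Further: binding of Prmt1 protein to compounds spotted on small-molecule microarray slides.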 The conditions noted are these: higher = more signal.
Assay [2] is described as follows: growth effects on S. cerevisiae YJM789 – YJM789 clinical isolate, OD600, 24 h, basal, primary screen (AID 1089).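 Further: growth of clinical yeast isolate S. cerevisiae YJM 789 seeded 1000 cells per well; test concentration not given here.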 The conditions noted are these: higher = more signal, called active from +8 up or from −8 down.
Assay [3] in a line: S. pombe growth modifiers, basal conditions – strain 972, OD600, 24 h, no modulator, primary screen (AID 1090).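 Further: basal condition with compound alone and no growth modifier present; test concentration not given here.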 The conditions noted are these: S. pombe 972 growth, higher = more signal, called active from +8 up or from −8 down.
A short description of assay [4]: budding yeast growth modifiers under rapamycin – strain BY4716, OD600, 96 h, primary screen (AID 1091). Further: test concentration not given here. The conditions noted are these: S. cerevisiae BY4716 + rapamycin, higher = more signal, called active from +8 up or from −8 down.
The target in assay [5] is Torsin-1A-interacting protein 2 (Homo sapiens) (UniProt Q8NFQ8). Briefly: small molecules binding lysate-expressed LULL1 – cell lysate, human LULL1 lysate, 635/667 nm fluorescence, primary screen (AID 1092).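 Further: probe is lysate of COS7 cells overexpressing human LULL1; score merges per-feature 667 nm fluorescence with signal-to-noise.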 The conditions noted are these: small-molecule microarray, hLULL1 lysate binding, 635 nm fluorescence; higher = more signal.
Sequence of Torsin-1A-interacting protein 2 (Homo sapiens) (Q8NFQ8 whole entry, looked up): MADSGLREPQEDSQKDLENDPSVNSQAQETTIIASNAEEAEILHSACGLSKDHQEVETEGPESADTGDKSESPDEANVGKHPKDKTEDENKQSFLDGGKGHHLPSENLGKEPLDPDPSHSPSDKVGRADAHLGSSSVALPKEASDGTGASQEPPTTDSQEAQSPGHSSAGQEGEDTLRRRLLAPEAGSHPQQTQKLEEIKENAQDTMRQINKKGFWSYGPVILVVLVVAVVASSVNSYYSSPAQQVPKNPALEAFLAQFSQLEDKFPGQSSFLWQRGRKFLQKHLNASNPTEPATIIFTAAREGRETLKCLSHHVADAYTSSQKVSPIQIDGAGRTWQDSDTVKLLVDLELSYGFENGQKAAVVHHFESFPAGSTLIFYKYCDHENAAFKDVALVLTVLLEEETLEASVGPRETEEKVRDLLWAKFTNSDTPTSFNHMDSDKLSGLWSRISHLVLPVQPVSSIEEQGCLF
The nature of assay [6]: optical density change of DRC41 E. coli – strain DRC41, OD650, 24 h, E. coli filamentation project, primary screen (AID 1093).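 Further: MC1000 strain lacking acrAB efflux and sulA so SOS filamentation is blocked; test concentration not given here.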 The conditions noted are these: E. coli DRC41 growth, higher = more signal, called active from +8 up or from −8 down.
Assay [7] in a line: probe aLefty2 binding to arrayed compounds – biochemical, biotinylated probe, 635/667 nm fluorescence, primary screen (AID 1094).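 Further: score merges spot fluorescence near 667 nm with spot signal-to-noise ratio.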 The conditions noted are these: small-molecule microarray, higher = more signal.
Assay [8] has as its system Noggin (protein binding on small-molecule microarray). Briefly: small molecules binding Noggin protein – biochemical, 635/667 nm fluorescence, primary screen (AID 1095).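 Further: score merges 667 nm feature fluorescence with signal to noise over triplicate slides.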 The conditions noted are these: 635 nm fluorescence, higher = more signal.
Assay [9] deals with Neurogenic locus notch homolog protein 3 (Homo sapiens) (UniProt Q9UM47). Briefly: small molecules binding NOTCH3 protein – biochemical, 635/667 nm fluorescence, primary screen (AID 1096). The conditions noted are these: small-molecule microarray, 635 nm fluorescence, higher = more signal.
Sequence of Neurogenic locus notch homolog protein 3 (Homo sapiens) (Q9UM47 whole entry, looked up): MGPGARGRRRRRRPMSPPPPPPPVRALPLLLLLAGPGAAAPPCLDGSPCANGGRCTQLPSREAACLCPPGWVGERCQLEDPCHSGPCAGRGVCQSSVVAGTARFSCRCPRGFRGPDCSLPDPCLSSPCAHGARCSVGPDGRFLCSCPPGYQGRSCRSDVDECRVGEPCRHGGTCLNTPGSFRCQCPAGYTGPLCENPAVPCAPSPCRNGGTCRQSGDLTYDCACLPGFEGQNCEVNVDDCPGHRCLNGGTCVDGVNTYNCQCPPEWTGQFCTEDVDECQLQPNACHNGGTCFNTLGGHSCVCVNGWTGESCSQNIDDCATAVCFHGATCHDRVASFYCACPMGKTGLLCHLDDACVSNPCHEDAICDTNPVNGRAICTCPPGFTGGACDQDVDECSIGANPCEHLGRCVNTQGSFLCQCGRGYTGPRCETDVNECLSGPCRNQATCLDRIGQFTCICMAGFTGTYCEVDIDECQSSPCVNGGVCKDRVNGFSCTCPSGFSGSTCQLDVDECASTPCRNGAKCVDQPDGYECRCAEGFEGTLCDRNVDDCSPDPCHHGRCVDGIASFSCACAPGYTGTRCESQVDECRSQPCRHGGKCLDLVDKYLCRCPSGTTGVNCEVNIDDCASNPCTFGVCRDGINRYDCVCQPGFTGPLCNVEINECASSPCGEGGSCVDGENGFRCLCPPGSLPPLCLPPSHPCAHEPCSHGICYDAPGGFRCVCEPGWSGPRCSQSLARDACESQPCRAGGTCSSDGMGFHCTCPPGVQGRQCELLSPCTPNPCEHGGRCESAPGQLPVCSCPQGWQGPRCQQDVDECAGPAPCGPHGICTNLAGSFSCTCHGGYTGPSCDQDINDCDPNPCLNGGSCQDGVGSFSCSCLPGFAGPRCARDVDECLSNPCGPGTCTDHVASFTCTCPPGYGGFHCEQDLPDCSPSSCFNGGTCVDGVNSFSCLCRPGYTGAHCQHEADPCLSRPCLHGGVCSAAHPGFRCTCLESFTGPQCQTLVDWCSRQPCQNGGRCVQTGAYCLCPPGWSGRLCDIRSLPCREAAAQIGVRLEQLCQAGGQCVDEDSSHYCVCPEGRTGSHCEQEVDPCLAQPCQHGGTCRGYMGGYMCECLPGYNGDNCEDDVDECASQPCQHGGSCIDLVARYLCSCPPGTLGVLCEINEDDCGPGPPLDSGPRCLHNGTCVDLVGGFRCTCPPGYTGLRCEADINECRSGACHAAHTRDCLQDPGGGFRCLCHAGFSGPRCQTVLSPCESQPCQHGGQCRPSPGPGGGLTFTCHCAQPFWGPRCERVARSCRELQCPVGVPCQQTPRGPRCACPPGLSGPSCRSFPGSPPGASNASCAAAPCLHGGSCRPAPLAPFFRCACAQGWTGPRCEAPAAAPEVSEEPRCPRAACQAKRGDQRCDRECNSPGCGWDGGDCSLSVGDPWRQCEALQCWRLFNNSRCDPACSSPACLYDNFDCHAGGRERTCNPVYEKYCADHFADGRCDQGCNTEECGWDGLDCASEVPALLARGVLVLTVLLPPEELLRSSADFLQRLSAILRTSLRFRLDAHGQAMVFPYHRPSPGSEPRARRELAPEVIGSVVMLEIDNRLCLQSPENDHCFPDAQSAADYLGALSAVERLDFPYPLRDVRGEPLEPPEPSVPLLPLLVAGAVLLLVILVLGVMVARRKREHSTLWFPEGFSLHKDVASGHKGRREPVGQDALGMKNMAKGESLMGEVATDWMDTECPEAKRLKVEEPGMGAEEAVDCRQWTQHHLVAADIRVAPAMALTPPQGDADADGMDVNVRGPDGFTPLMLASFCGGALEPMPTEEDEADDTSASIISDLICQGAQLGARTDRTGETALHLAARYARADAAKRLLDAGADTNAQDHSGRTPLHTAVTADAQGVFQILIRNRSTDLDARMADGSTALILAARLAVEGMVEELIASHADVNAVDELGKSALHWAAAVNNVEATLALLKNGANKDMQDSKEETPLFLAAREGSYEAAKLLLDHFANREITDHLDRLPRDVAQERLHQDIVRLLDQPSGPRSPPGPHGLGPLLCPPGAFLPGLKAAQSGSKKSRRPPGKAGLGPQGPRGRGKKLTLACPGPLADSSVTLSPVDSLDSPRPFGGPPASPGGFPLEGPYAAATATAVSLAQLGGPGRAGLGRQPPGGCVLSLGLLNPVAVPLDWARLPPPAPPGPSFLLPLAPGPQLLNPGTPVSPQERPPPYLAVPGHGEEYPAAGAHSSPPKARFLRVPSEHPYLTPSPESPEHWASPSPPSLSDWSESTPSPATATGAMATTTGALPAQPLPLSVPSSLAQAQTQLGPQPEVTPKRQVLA
Assay [10] is described as follows: probe aEGFR binding to arrayed compounds – biochemical, biotinylated probe, 635/667 nm fluorescence, primary screen (AID 1097).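 Further: probe is a biotinylated anti-EGFR antibody binding compounds printed on slides; score combines fluorescence near 667 nm and signal to noise of each spot.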 The conditions noted are these: small-molecule microarray, higher = more signal.

Take `Cc1ccc(F)cc1S(=O)(=O)N[C@@H]1CCN(Cc2ccc(OC(C)C)cc2)C1`: the composite z-score in assay [1] was -0.43; in assay [5] it was -0.526; in assay [7] it was -0.218; in assay [8] it was 0.313; in assay [9] it was -0.877; in [10], -0.273. The z-score in [2] was -1.01 (inactive); in assay [3], -14.4 (active); in assay [4] it was -0.839 (inactive); in assay [6], -19.6 (active).
As for `CCOC(=O)C1=CC[C@@H](c2ccc([N+](=O)[O-])cc2)N(S(=O)(=O)c2ccc(C)cc2)[C@H]1c1ccccc1`, the composite z-score in assay [1] stood at 1.54; in assay [5] it was 2.98; in assay [7], 0.0511; in assay [8] it was 1.02; in assay [9] it was 1.14; in assay [10], 0.202. The z-score in assay [2] is 0.792 (inactive); in assay [3] it was 1.45 (inactive); in [4], 3.16 (inactive); in [6] it was 0.413 (inactive).
With `COCCCNC(=O)[C@]1(Cc2ccccc2CN=[N+]=[N-])N=C(c2ccc(OCCCO)cc2)O[C@@H]1c1ccccc1`, the composite z-score in assay [1] was 0.972; in assay [5], 2.67; in assay [7], -0.0819; in assay [8], 0.348; in assay [9], 0.599; in [10], 0.0316. For the same molecule, the z-score is -0.212 (inactive) in assay [2], -0.0448 (inactive) in [3], 30.9 (active) in assay [4] and 1.01 (inactive) in assay [6].
With `Cc1ccc(S[C@]2(C(=O)NC(C)C)CC(=O)N(Cc3ccccc3C(F)(F)F)[C@@H]2c2ccc(CO)cc2I)cc1`, the composite z-score in assay [1] was 1.13; in assay [5] it was 0.515; in assay [7], 0.0844; in assay [8], -0.76; in assay [9], -0.669; in assay [10], -0.283. Moreover, the z-score in assay [2] was -2.32 (inactive); in assay [3], -4.49 (inactive); in assay [4], 1.18 (inactive); in assay [6] it was -1.73 (inactive).
`COCCOC(=O)N1C(=O)[C@@]2(c3cc(C#CC4=CCCCC4)ccc31)[C@H](C(=O)N1CCN(c3ncccn3)CC1)[C@H]1C(=O)O[C@H](c3ccccc3)[C@H](c3ccccc3)N1[C@@H]2c1ccc(O)cc1`: the composite z-score in assay [1] was determined as 1.53; in [5], 1.53; in assay [7], 0.0848; in assay [8], 0.568; in assay [9] it was 1.09; in assay [10], 0.0891. For the same molecule, the z-score in assay [2] was 0.783 (inactive); in [3], 0.883 (inactive); in assay [4], 2.1 (inactive); in [6], -0.56 (inactive).
As for `COc1ccc([Si](C)(C)[C@@H]2[C@@H](CC(=O)N3CCC[C@H]3CO)O[C@]3(C(=O)N(Cc4ccc(N5C(=O)c6cccc7cccc5c67)cc4)c4ccccc43)[C@H]2C)cc1`, the composite z-score is 1.54 in [1]; 3.07 in [5]; -0.238 in [7]; 1.41 in assay [8]; 1.08 in [9]; -0.129 in assay [10]. Further, the z-score in assay [2] was 0.035 (inactive); in assay [3], 0.378 (inactive); in [4] it was 0.922 (inactive); in assay [6] it was 1.84 (inactive).
Regarding `C=CCN1C(=O)[C@@]2(CCC(=O)OC(C)(C)C)N=C(c3ccc(OCCCO)cc3)O[C@H]2c2ccccc21`, the composite z-score in [1] is 1.47; in assay [5], 2.71; in assay [7], 0.107; in [8], 1.24; in assay [9], 1.09; in assay [10], -0.146. The z-score was -1.89 (inactive) in assay [2], -5.84 (inactive) in [3], 1.44 (inactive) in assay [4] and 0.784 (inactive) in assay [6].
In the case of `CN(C)CCCNC(=O)[C@@]1(C)c2ccccc2C(=O)N(Cc2cc(C(F)(F)F)cc(C(F)(F)F)c2)[C@H]1c1ccc(CO)cc1`, the composite z-score in assay [1] is 0.0376; in [5], 0.324; in assay [7], -0.192; in assay [8] it was -1.19; in assay [9], -0.35; in assay [10], -0.186. Further, the z-score in [2] is 0.113 (inactive); in [3] it was -1.83 (inactive); in [4], -0.945 (inactive); in assay [6], -0.72 (inactive).
As for `O=C1c2ccccc2[C@](Cc2ccccc2I)(C(=O)NCCN2CCOCC2)[C@H](c2ccc(CO)cc2)N1Cc1ccccc1`, the composite z-score in assay [1] was found to be 1.52; in assay [5] it was 2.8; in assay [7], 0.182; in [8], 0.406; in [9], 1.08; in assay [10] it was 0.225. The z-score was 0.189 (inactive) in assay [2], 0.0239 (inactive) in assay [3], -0.477 (inactive) in [4] and 0.47 (inactive) in assay [6].
As for `CC(C)C(O)C1C=CC2C(=O)N(C)C(=O)C2N1Nc1ccccc1` (stereo not given), the composite z-score in assay [1] was 0.694; in [5] it was 3.3; in assay [7] it was 0.873; in assay [8], 0.206; in [9] it was 0.707; in [10] it was 0.515. Further, the z-score was 0.324 (inactive) in assay [2], -0.163 (inactive) in [3], 0.204 (inactive) in [4] and -0.381 (inactive) in assay [6].
In the case of `CN1C(=O)C2C(C1=O)C1C=C(c3ccc(CO)cc3)C2C(c2cccs2)N1Cc1cccc(OC(F)(F)F)c1` (stereo not given), the composite z-score in [1] is 1.55; in [5] it was 2.65; in assay [7], 0.0007; in assay [8], 1.38; in assay [9], 1.09; in [10], -0.013. In addition, the z-score in assay [2] was -1.68 (inactive); in assay [3] it was -2.57 (inactive); in assay [4], 3.35 (inactive); in [6] it was 0.907 (inactive).
`C=CCOC(=O)[C@@H]1[C@H]2C(=O)O[C@H](c3ccccc3)[C@H](c3ccccc3)N2[C@H](c2ccc(OCCOC(=O)[C@H]3C[C@H]4C(=O)N[C@@H](CC(C)C)C(=O)N4[C@H]3c3ccc(O)cc3)cc2)[C@@]12C(=O)Nc1ccc(I)cc12`: the composite z-score in assay [1] is 1.54; in assay [5], 2.75; in assay [7] it was -0.0229; in [8], 1.81; in assay [9], 1.06; in assay [10], 0.0582. Further, the z-score in assay [2] was 0.157 (inactive); in [3], 1.11 (inactive); in assay [4], 2.65 (inactive); in [6] it was 0.574 (inactive).
For `C=CCOC(=O)[C@H]1[C@@H]2C(=O)O[C@@H](c3ccccc3)[C@@H](c3ccccc3)N2[C@@H](c2ccc(OCCOC(=O)[C@H]3C[C@H]4C(=O)N[C@@H](CCCC[N+](C)(C)C)C(=O)N4[C@H]3c3cccc(OCCO)c3)cc2)[C@]12C(=O)Nc1ccc(I)cc12`, the composite z-score in assay [1] is 1.29; in [5] it was 0.7; in [7], -0.166; in assay [8], 0.673; in [9], 0.456; in assay [10], 0.002. Moreover, the z-score in assay [2] is 1.11 (inactive); in [3], 2.23 (inactive); in [4] it was 4.75 (inactive); in assay [6], 0.396 (inactive).
Take `CC(C)N1C(=O)[C@@]2(c3ccc([N+](=O)[O-])cc3)CC(=O)N(C3CCCCC3)[C@@H]2c2ccc(CO)cc21`: the composite z-score is 1.27 in [1]; 0.198 in assay [5]; -0.103 in assay [7]; 0.622 in assay [8]; -0.509 in [9]; -0.0565 in assay [10]. Moreover, the z-score is -1.78 (inactive) in assay [2], 0.353 (inactive) in assay [3], -2.19 (inactive) in assay [4] and -1.43 (inactive) in assay [6].
